Each structure is given as a SMILES string. Inconclusive results are not listed. Calls of active or inactive are those of the source. Rule for the calls: active = hit-call score of the fitted dose curve at least 0.9, where 1 is the maximum; inconclusive = response in the unintended direction; inactive = score below 0.9.

Chain of human RAR-related Orphan Receptor gamma (RORg), RORC (gene 6097) (P51449 whole entry, looked up): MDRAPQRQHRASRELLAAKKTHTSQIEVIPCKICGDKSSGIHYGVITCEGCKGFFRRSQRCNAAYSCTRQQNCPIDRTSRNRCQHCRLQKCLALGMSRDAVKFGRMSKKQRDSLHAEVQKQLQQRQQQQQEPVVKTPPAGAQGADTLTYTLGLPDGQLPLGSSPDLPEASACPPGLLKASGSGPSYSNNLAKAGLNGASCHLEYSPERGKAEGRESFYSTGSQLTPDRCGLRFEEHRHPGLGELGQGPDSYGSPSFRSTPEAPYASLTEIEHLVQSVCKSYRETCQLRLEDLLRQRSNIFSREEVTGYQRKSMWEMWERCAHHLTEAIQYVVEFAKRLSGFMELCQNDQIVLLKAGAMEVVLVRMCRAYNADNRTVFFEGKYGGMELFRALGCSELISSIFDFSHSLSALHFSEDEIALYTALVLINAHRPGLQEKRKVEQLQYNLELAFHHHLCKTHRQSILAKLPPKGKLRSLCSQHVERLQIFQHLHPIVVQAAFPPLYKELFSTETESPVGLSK

The experiment concerns the target human RAR-related Orphan Receptor gamma (RORg), RORC (gene 6097) (UniProt P51449). Briefly: ATG_RORg_TRANS: Attagene TRANS-FACTORIAL HepG2 Assay for human RAR-related Orphan Receptor gamma (RORg) (AID 2283011). As to the method:
ATG_TRANS is a cell-based, multiplexed-readout assay that uses HepG2, a human liver cell line, with measurements taken at 24 hours after chemical dosing in a 24-well plate.ATG_RORg_TRANS is one of 30 assay component(s) measured or calculated from the ATG_TRANS assay. It is designed to make measurements of mRNA induction, a form of inducible reporter, as detected with fluorescence intensity signals by Reverse transcription polymerase chain reaction (RT-PCR) and Capillary electrophoresis technology.Data from the assay component ATG_RORg_TRANS was analyzed into 1 assay endpoint. This assay endpoint, ATG_RORg_TRANS, was analyzed in the positive analysis fitting direction relative to DMSO as the negative control and baseline of activity. Using a type of inducible reporter, measures of mRNA for gain-of-signal activity can be used to understand the reporter gene at the transcription factor-level as they relate to the gene RORC. Furthermore, this assay endpoint can be referred to as a primary readout, because this assay has produced multiple assay endpoints where this one serves a reporter gene function. To generalize the intended target to other relatable targets, this assay endpoint is annotated to the nuclear receptor intended target family, where the subfamily is orphan.
Human liver HepG2 cells are transiently transfected with multiple reporter transcription units (MRTUs) in 6-well plates using FuGene 6 reagent (Roche; 3 ml FuGene/1 mg DNA). The MRTU constructs are regulated by a cis-regulating element (promoter). […] A major difference between the CIS and TRANS system is that in CIS activities of endogenous TFs are measured, whereas the TRANS assay evaluates changes in activities of exogenous, chimeric NR-Gal4 proteins. […] At the end of 24 hour incubation, total RNA was isolated using TriZol reagent (Invitrogen). The isolated RNA is then reverse-transcribed using oligo(dT) primer and Mo-MLV reverse transcriptase (Invitrogen) with DNAse I (Ambion) treatment for 30 min. The one-tenth of the produced cDNA was amplified by PCR using Taq DNA polymerase (Invitrogen) and two reporter sequence-specific primers. The PCR products were fluorescently labeled by primer extension with 6-arboxyfluorescein (6-FAM) 5'-labeled reporter sequence-specific primer (2 min at 95 C, 20 s at 68 C and 10 min at 72 C) and these products were digested with 5U of HpaI (New England Biolabs) for 2h at 37 C. The fragments were purified using Qiaquick PCR columns (Qiagen), analyzed on an ABI 3130xL genetic analyzer (Applied Biosystems) with peak positions identified by using a set of X-rhodamine (ROX)-labeled MapMarker1000 molecular weight standards (BioVentures). The raw capillary electrophoresis data was processed using Attagraph software (Attagene).
On to `Nc1ccnc(=O)[nH]1`, for which the call was inactive.
`CCCCNC(=S)NCCCC`: the compound was classed as inactive.
Turning to `C=Cc1cccc(C)c1`, the compound was called inactive.
Take `COC(=O)C=Cc1ccccc1`: the compound was called inactive.
The entry for `CC1=CC(C)C(C=O)CC1` (stereo not given) is “inactive”.
`C=Cc1ccc(OC(C)=O)cc1`: the compound was called inactive.
In the case of `C=CCCCCCCCCOC(C)=O`, the outcome was inactive.
`CCCCCCCCCCCC(=O)N(C)CC(=O)O`: the compound was classed as inactive.
The value for `COC(C=C(C)CCC=C(C)C)OC` was “inactive”; that for `CC(C)(C)N` was “inactive”.
In the case of `COC(Cc1ccccc1)OC`, the compound was called inactive.
With `O=C1CCCN1C1CCCCC1`, the compound was classed as inactive.
The entry for `O=S(=O)(O)c1ccc(Nc2nc(Nc3ccc(C=Cc4ccc(Nc5nc(Nc6ccc(S(=O)(=O)O)cc6)nc(N(CCO)CCO)n5)cc4S(=O)(=O)O)c(S(=O)(=O)O)c3)nc(N(CCO)CCO)n2)cc1` is “inactive”.
As to `C=C(C)[C@@H]1CC=C(C)CC1`, the outcome was inactive.
Take `CCCCCCCCCC[N+](C)(CCCCCCCCCC)CCC[Si](OC)(OC)OC`: the outcome was inactive.
In the case of `CN(C)c1ccc2nc3ccc(=[N+](C)C)cc-3sc2c1`, the result was inactive.
As to `CC1(C)CC(O)CC(C)(C)N1[O]`, the outcome was inactive.
Regarding `CCCCC(CC)COS(=O)(=O)O` (stereo not given), the outcome was inactive.
With `CCCc1ccc(O)c(OC)c1`, the result was inactive.
As to `C[Si](C)(C)N[Si](C)(C)C`, the compound was called inactive.
Turning to `CC1=CP(=O)(c2ccccc2)CC1` (stereo not given), the outcome was inactive.
`CCC1COC(=O)O1` (stereo not given): the call was inactive.
The entry for `CCN1CN(CC)CN(CC)C1` is “inactive”; for `O=c1c(O)c(-c2ccc(O)cc2O)oc2cc(O)cc(O)c12` it is “inactive”.
As to `CCCCCCCCCCCCC`, the compound was called inactive.
As for `CC(C)OC(=O)c1ccccc1`, the compound was called inactive.
As for `CCc1cccc(C)c1N`, the call was inactive.
For the compound `C=CC(=O)OCC(C)OCC(C)OCC(C)OC(=O)C=C` (stereo not given), the outcome was inactive.
The value for `Cc1cc(C)n(CO)n1` was “inactive”; that for `Fc1ccc(Br)cc1` was “inactive”.
Regarding `CC(C)(C)C1CCC(=O)CC1`, the result was inactive.
Turning to `Cc1ccc(S(=O)(=O)N=C=O)cc1`, the call was inactive.
For the compound `CC(=O)OC1CCCCC1C(C)(C)C` (stereo not given), the call was inactive.
As to `Cc1cc(=O)[nH]c(=O)[nH]1`, the call was inactive.
In the case of `CCCC(C)C(=O)OCC` (stereo not given), the compound was classed as inactive.
On to `CN1CCN(C)CC1`, for which the result was inactive.
As for `C=C(C)OC(C)=O`, the result was inactive.
On to `O=C(O)C(F)(F)C(F)(F)C(F)(F)C(F)(F)C(=O)O`, for which the compound was classed as inactive.
On to `[Cl][Eu]([Cl])[Cl]`, for which the compound was classed as inactive.
As to `CC(CCC(=O)O)(c1ccc(O)cc1)c1ccc(O)cc1`, the call was inactive.
